Reference: PubChem BioAssay (Tox21)
Values joined by “and” are separate entries in the source; they are usually repeats but may differ in a detail not shown here. Equal entries are not always repeated. Results filed as inconclusive are left out. A call without a number means that no potency is given here. Unmarked numbers belong to inactive results. Active and inactive are the calls of the source. The call rests on the fitted dose curve; in most records, active means well fitted curve in the direction sought with a large enough effect in the repeat runs; inconclusive means weak or mixed curves; inactive means no such curve, though single readings can be large; an effect the other way counts as inactive or inconclusive.

Experiments:
[1] = molecular target: Cytochrome P450 2C9 (Homo sapiens) (UniProt P11712); assay: Cytochrome P450 Family 2 Subfamily C Member 9 (CYP2C9) small molecule antagonists: luciferase reporter qHTS assay (AID 1671198); conditions: P450-Glo CYP2C9 enzyme assay, luciferin luminescence; series mostly up to 53 µM
Method in brief: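 CYP2C9 activity was measured with a P450-Glo proluciferin substrate. Enzyme–substrate mix was held with compound for 10 min at room temperature, then NADPH regeneration solution was added for 1 h at 37C. Luciferin product was read as luminescence.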

[2] = molecular target: Voltage-gated inwardly rectifying potassium channel KCNH2 (Homo sapiens) (UniProt Q12809); assay: Human Ether-a-go-go-Related Gene (hERG) channel small molecule antagonists: fluorescence cell-based qHTS assay (AID 1671200); conditions: hERG-U2OS cells, FluxOR thallium flux fluorescence; series mostly up to 76.8 µM;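 on activity change, negative = inhibition: hERG-expressing U2OS cells given a thallium stimulus after FluxOR II dye loading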
Method in brief: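 hERG-U2OS cells plated overnight at 37 C, loaded with FluxOR II dye 1 h at RT in dark; after 10 min, thallium stimulus added. Fluorescence (480/540 nm) read kinetically for 2 min at 1 s intervals.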

[3] = molecular target: Cytochrome P450 3A4 (Homo sapiens) (UniProt P08684); assay: Cytochrome P450 Family 3 Subfamily A Member 4 (CYP3A4) small molecule antagonists: luciferase reporter qHTS assay (AID 1671201); conditions: P450-Glo CYP3A4 enzyme, luciferin luminescence, 1 h; series mostly up to 115 µM
Method in brief: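 P450-Glo CYP3A4 luminescent assay: compounds preincubated 10 min at room temperature with enzyme and proluciferin substrate, NADPH regeneration added, 1 h room-temperature reaction, stopped with luciferin detection reagent; luminescence read after 20 min. Ketoconazole positive control.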
Further: nearly all actives have a fitted effect of over 50% in size.
Potency means the concentration at half of the fitted maximal effect.

Cytochrome P450 3A4 (Homo sapiens), sequence (P08684 whole entry, looked up): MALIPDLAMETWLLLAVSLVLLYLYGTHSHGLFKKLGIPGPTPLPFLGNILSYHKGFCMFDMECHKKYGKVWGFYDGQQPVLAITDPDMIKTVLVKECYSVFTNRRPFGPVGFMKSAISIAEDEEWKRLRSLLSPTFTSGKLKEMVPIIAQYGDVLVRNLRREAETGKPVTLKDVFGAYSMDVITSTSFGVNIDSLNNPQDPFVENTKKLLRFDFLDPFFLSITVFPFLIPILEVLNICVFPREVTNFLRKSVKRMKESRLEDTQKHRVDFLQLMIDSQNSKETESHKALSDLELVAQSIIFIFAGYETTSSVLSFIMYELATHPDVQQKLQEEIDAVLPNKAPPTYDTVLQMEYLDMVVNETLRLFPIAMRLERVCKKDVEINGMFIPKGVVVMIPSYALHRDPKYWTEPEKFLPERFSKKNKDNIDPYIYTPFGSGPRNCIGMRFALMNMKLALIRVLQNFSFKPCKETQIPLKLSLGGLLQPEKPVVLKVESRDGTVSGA
Voltage-gated inwardly rectifying potassium channel KCNH2 (Homo sapiens), sequence (Q12809 whole entry, looked up): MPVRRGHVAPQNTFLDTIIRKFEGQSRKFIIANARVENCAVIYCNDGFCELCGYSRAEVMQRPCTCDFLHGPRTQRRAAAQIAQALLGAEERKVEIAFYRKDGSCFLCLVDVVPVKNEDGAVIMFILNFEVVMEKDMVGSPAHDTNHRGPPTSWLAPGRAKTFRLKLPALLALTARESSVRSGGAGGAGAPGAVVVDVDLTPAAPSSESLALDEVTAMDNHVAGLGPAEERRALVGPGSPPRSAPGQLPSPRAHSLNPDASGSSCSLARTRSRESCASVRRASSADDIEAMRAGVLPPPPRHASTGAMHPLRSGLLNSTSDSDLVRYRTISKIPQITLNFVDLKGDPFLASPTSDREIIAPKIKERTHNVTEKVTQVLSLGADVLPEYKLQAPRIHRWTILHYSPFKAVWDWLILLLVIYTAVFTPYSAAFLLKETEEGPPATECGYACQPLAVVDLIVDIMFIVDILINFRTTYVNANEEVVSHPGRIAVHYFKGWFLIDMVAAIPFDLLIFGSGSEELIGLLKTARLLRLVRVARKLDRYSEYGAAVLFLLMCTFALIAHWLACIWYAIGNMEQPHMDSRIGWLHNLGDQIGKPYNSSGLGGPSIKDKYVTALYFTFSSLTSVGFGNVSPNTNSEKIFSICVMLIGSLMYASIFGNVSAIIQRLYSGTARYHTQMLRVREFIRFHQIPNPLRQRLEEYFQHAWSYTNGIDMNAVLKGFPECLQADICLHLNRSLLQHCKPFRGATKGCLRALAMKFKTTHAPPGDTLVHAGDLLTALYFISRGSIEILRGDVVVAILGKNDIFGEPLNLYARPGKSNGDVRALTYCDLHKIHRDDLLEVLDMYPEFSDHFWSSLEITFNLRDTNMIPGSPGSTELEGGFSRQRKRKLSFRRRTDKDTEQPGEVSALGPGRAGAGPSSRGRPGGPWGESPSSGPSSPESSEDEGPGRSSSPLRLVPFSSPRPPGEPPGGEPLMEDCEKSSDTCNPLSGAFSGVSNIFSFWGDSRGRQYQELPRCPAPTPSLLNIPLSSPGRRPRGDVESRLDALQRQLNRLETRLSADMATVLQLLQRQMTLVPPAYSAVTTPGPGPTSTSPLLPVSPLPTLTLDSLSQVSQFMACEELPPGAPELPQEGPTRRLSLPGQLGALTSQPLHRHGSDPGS
Cytochrome P450 2C9 (Homo sapiens), sequence (P11712 whole entry, looked up): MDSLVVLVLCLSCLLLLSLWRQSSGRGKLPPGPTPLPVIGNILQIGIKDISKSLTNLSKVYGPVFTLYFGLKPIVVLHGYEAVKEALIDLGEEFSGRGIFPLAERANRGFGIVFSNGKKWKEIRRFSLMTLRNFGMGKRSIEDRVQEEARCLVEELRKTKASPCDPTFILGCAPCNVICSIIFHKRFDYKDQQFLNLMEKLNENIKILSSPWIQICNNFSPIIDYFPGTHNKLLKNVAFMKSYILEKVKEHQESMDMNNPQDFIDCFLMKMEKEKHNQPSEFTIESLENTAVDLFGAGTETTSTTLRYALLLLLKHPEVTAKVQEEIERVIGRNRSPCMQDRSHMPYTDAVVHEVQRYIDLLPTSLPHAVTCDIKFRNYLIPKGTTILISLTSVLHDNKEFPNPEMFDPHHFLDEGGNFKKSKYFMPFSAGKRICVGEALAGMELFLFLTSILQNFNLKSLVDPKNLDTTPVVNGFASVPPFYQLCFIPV

Compound | Potency [1] | Potency [2] | Potency [3] | activity change, negative = inhibition [2] | activity change, negative = inhibition [3]
COc1cccc2c1C(=O)c1c(O)c3c(c(O)c1C2=O)C[C@@](O)(C(=O)CO)C[C@@H]3O[C@H]1C[C@H](N)[C@H](O[C@@H]2CCCCO2)[C@H](C)O1 | 15.5 µM (active) | inactive | – | – | –
Cc1oc(-c2ccccc2)nc1CCC(=O)c1ccc(CC2SC(=O)NC2=O)cc1 (stereo not given) | 7.76 µM (active) | inactive | – | – | –
Nc1c(Cl)cc(Cl)cc1Cl | inactive | inactive | – | – | –
COc1ccc(-c2ccc3cc(C(=O)O)ccc3c2)cc1C12CC3CC(CC(C3)C1)C2 | inactive | inactive | inactive | – | –
O=C(OC[C@H]1O[C@@H](OC(=O)c2cc(O)c(O)c(OC(=O)c3cc(O)c(O)c(O)c3)c2)[C@H](OC(=O)c2cc(O)c(O)c(OC(=O)c3cc(O)c(O)c(O)c3)c2)[C@@H](OC(=O)c2cc(O)c(O)c(OC(=O)c3cc(O)c(O)c(O)c3)c2)[C@@H]1OC(=O)c1cc(O)c(O)c(OC(=O)c2cc(O)c(O)c(O)c2)c1)c1cc(O)c(O)c(OC(=O)c2cc(O)c(O)c(O)c2)c1 | 21.5 µM (active) | – | – | 1.88% [at 15.8 µM] | -11% [at 23.6 µM]
O=c1cc(-c2ccc(O)cc2)oc2cc(O)cc(O)c12 | 36.1 µM (active) and 39.9 µM (active) | inactive | – | – | –
NC(=NCCCCCCN=C(N)/N=C(\N)Nc1ccc(Cl)cc1)/N=C(\N)Nc1ccc(Cl)cc1 | 25.1 µM (active) [middle of 5 runs] | inactive | – | – | –
COc1cc(-c2nc(NC(=O)c3cc4cc(C)cc(C)c4n3CC(=O)O)sc2CCC2CCCCC2)c(OC)cc1Cl | 51.7 µM (active) | inactive | – | – | –
CNC(=O)c1ccccc1 | inactive | inactive | inactive | – | –
CN1CCN(CCC(=O)N2c3ccccc3Sc3ccc(C(F)(F)F)cc32)CC1 | inactive | 4770 nM (active) | – | – | –
CCCCCCCC(=O)[O-].CCCCCCCC(=O)[O-].[Zn+2] | inactive | inactive | inactive | – | –
Cc1c(C)c2c(c(C)c1OC(=O)CCC(=O)O)CC[C@@](C)(CCC[C@H](C)CCC[C@H](C)CCCC(C)C)O2 | inactive | inactive | – | – | –
Oc1ccc(C2(c3ccc(O)cc3)CC3CC2C2CCCC32)cc1 (stereo not given) | 38.4 µM (active) | inactive | 38.4 µM (active) | – | –
N=C1C=CC(=C(c2ccc(N)cc2)c2ccc(N)cc2)C=C1 | 39.9 µM (active) | inactive | 12.6 µM (active) | – | –
Nc1c2ccccc2nc2ccccc12 | inactive | inactive | inactive | – | –
CCN(CC)CCCC(C)Nc1c2ccc(Cl)cc2nc2ccc(OC)cc12 (stereo not given) | inactive | inactive | inactive | – | –
C1CCCC1 | inactive | inactive | inactive | – | –
Clc1ccccc1C(c1ccccc1)(c1ccccc1)n1ccnc1 | 1.12 µM (active) and 1.1 µM (active) | 19.5 µM (active) and 16.9 µM (active) | – | – | –
Fc1ccc(C(c2ccc(F)cc2)N2CCN(C/C=C/c3ccccc3)CC2)cc1 | 15.5 µM (active) | 848 nM (active) | inactive | – | –
CSc1ccc(/C=C2/C(C)=C(CC(=O)O)c3cc(F)ccc32)cc1 | 24.5 µM (active) | inactive | inactive | – | –
CCc1cc(SCc2sc(-c3ccc(C(F)(F)F)cc3)nc2CN2CCN(c3ccc(OC)cc3)CC2)ccc1OCC(=O)O | 20 µM (active) | 4360 nM (active) | 11.2 µM (active) | – | –
CCCC(C)c1ccccc1O (stereo not given) | 35.6 µM (active) | inactive | inactive | – | –
CC(=O)SC[C@@H](Cc1ccccc1)C(=O)NCC(=O)OCc1ccccc1 | 3.47 µM (active) | inactive | – | – | –
OCc1c[nH]c2ccccc12 | 7.52 µM (active) | inactive | – | – | –
CC(C)(C)c1ccc(C(=O)O)cc1 | inactive | inactive | inactive | – | –

Compound | Potency [1] | Potency [2] | Potency [3] | activity change, negative = inhibition [2] | activity change, negative = inhibition [3]
CCOc1nc2cccc(C(=O)OC(C)OC(=O)OC3CCCCC3)c2n1Cc1ccc(-c2ccccc2-c2nn[nH]n2)cc1 (stereo not given) | 10 µM (active) | inactive | – | – | –
O=c1[nH]sc2cc(Cl)ccc12 | 13.8 µM (active) | inactive | – | – | –
CCCCCCCCCCCCCC[P+](CCCC)(CCCC)CCCC (tested in a mixture with another compound) | 11.3 µM (active) | 124 nM (active) | inactive | – | –
CCCCCCCCCCn1cc[n+](CCCCCCCCCC)c1C | 40 µM (active) | 490 nM (active) | 31.8 µM (active) | – | –
Oc1cccc2cc3cccc(O)c3c(O)c12 | inactive | inactive | inactive | – | –
Cc1cc(C2CCCCC2)n(O)c(=O)c1 | inactive | inactive | inactive | – | –
O=C(Nc1cccc(C(F)(F)F)c1)c1cc(Br)cc(Br)c1O | 14.2 µM (active) | inactive | 22.4 µM (active) | – | –
OC1(c2ccc(Cl)c(C(F)(F)F)c2)CCN(CCCC(c2ccc(F)cc2)c2ccc(F)cc2)CC1 | 8.71 µM (active) | 239 nM (active) | inactive | – | –
CC(C)(C)C(=O)OCOC(=O)[C@@H]1N2C(=O)[C@@H](NC(=O)[C@H](N)c3ccccc3)[C@H]2SC1(C)C | 24.5 µM (active) | inactive | – | – | –
Cc1cc(=O)oc2cc(N(C)C)ccc12 | 44.8 µM (active) | inactive | 25.2 µM (active) | – | –
CC(C)CCCCCCCCCCCCCCC(=O)O | inactive | inactive | inactive | – | –
NNc1nc(-c2ccc(N)cc2)cs1 | 31.7 µM (active) | inactive | 14.2 µM (active) | – | –
C=CC(=O)OCC(CO)(COC(=O)C=C)COC(=O)C=C | 11.3 µM (active) and 11.2 µM (active) | – | 1.01 µM (active) and 1.12 µM (active) | – | –
Cc1cc(O)c(C(C)(C)C)cc1Sc1cc(C(C)(C)C)c(O)cc1C | 2.51 µM (active) | – | 5.63 µM (active) | – | –
CCOC(=O)O[C@H](C)OC(=O)c1ccc2c(c1)cc(C(=O)NC1CCN(C(C)C)CC1)n2Cc1cc(-c2ccc(Cl)s2)on1 | 33.2 µM (active) | – | 5.91 µM (active) | – | –
CCCCCCCCNC(C)C(O)c1ccc(SC(C)C)cc1 (stereo not given) | 30.9 µM (active) | – | inactive | – | –
O=C1CCCc2c1cc1ccc3cccc4ccc2c1c34 | 5.71 µM (active) | inactive | 9.05 µM (active) | – | –
CCCCC(CC)COC(=O)c1ccccc1C(=O)O (stereo not given) | 5.91 µM (active) | inactive | inactive | – | –
N=C1N=C(N)c2ccccc21 | inactive | inactive | inactive | – | –
Clc1ccc2n[nH]nc2c1 | inactive | inactive | inactive | – | –
NC(=O)CC[C@@H]1NC(=O)[C@H](Cc2ccccc2)NC(=O)[C@H](Cc2ccc(O)cc2)NC(=O)CCSSC[C@@H](C(=O)N2CCC[C@H]2C(=O)N[C@@H](CCCN=C(N)N)C(=O)NCC(N)=O)NC(=O)[C@H](CC(N)=O)NC1=O | inactive | inactive | inactive | – | –
O=c1[nH]cnc2nc[nH]c12 | inactive | inactive | inactive | – | –
CCCCC(CC)COP(=O)(O)OCC(CC)CCCC (stereo not given) | 22.5 µM (active) and 17.8 µM (active) | inactive | inactive | – | –
CCCCCCCCCCCCc1ccc(O)cc1 | 6.33 µM (active) | – | 35.6 µM (active) | – | –
CC1=C(/C=C/C(C)=C/C=C/C(C)=C/C=O)C(C)(C)CCC1 | 44.6 µM (active) | – | 28.1 µM (active) | – | –
